Experimental data: the supplement of paper PMC6555819

Key:
Assay in all cases: PBM binding z-score (relative to random genomic background probes); higher = stronger binding; sequences stand for … in GC…GCGATTGACAGCGTAGAATGAAGG
[1] = test system: FXR:RXRa (NR concentration 270 nM, RXRa partner concentration 90 nM)
Procedure, shortened: (§1)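 The probes on custom Agilent 4×180K protein-binding microarrays were double-stranded, with 34-nt variable regions bearing direct-repeat seeds, single-nucleotide variants, half-site ablations and random human genomic background sequences. Incubation lasted 1 h with ligand-free nuclear receptor dimers in PBS pH 7.4, 2% milk, 0.02% Triton X-100, 1 mM DTT, 0.2 mg/mL BSA and 0.4 mg/ml salmon testes DNA. Antibodies against each partner (one per run) detected bound dimers, and fluorescence scans were regression-normalized. Binding z-scores take the random background probes as reference.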

[2] = test system: LXRa:RXRa (NR concentration 270 nM, RXRa partner concentration 90 nM)
Procedure, shortened: as §1

[3] = test system: LXRa homodimer (NR concentration 270 nM)
Procedure, shortened: as §1

[4] = test system: LXRb:RXRa (NR concentration 270 nM, RXRa partner concentration 90 nM)
Procedure, shortened: as §1

[5] = test system: LXRb homodimer (NR concentration 270 nM)
Procedure, shortened: as §1

[6] = test system: PPARa:RXRa (NR concentration 270 nM, RXRa partner concentration 90 nM)
Procedure, shortened: as §1

[7] = test system: PPARg:RXRa (NR concentration 180 nM, RXRa partner concentration 90 nM)
Procedure, shortened: as §1

[8] = test system: PPARg:RXRa 270nM:90nM, anti-RXR (NR concentration 270 nM, RXRa partner concentration 90 nM)
Procedure, shortened: as §1

[9] = test system: PPARg:RXRa 30nM:10nM, anti-RXR (NR concentration 30 nM, RXRa partner concentration 10 nM)
Procedure, shortened: as §1

[10] = test system: PPARg:RXRa 90nM:30nM, anti-RXR (NR concentration 90 nM, RXRa partner concentration 30 nM)
Procedure, shortened: as §1

[11] = test system: PPARg:RXRa DBDmut IVT, anti-RXR (DBD mutation: RXRa K156A/R161A, NR concentration 270 nM, RXRa partner concentration 90 nM)
Procedure, shortened: as §1

[12] = test system: PPARg:RXRa IVT, anti-PPARg (NR concentration 270 nM, RXRa partner concentration 90 nM)
Procedure, shortened: as §1

[13] = test system: PPARg DBDmut:RXRa IVT, anti-PPARg (DBD mutation: PPARg1 K132A/R137A, NR concentration 270 nM, RXRa partner concentration 90 nM)
Procedure, shortened: as §1

[14] = test system: PPARg DBDmut IVT, anti-PPARg (DBD mutation: PPARg1 K132A/R137A, NR concentration 270 nM)
Procedure, shortened: as §1

[15] = test system: PPARg homodimer (NR concentration 180 nM)
Procedure, shortened: as §1

[16] = test system: PXR:RXRa (NR concentration 270 nM, RXRa partner concentration 90 nM)
Procedure, shortened: as §1

[17] = test system: PXR homodimer (NR concentration 270 nM)
Procedure, shortened: as §1

[18] = test system: RARa:RXR (NR concentration 270 nM, RXRa partner concentration 90 nM)
Procedure, shortened: as §1

[19] = test system: RARa homodimer (NR concentration 270 nM)
Procedure, shortened: as §1

[20] = test system: RARb:RXRa (NR concentration 270 nM, RXRa partner concentration 90 nM)
Procedure, shortened: as §1

Sequence | PBM binding z-score [1] | PBM binding z-score [2] | PBM binding z-score [3] | PBM binding z-score [4] | PBM binding z-score [5] | PBM binding z-score [6] | PBM binding z-score [7] | PBM binding z-score [8] | PBM binding z-score [9] | PBM binding z-score [10] | PBM binding z-score [11] | PBM binding z-score [12] | PBM binding z-score [13] | PBM binding z-score [14] | PBM binding z-score [15] | PBM binding z-score [16] | PBM binding z-score [17] | PBM binding z-score [18] | PBM binding z-score [19] | PBM binding z-score [20]
AGAATGAGGTTATTAAGATCAGGGAATTGCGGTC | 1.82 | 1.51 | 0.178 | 1.26 | -0.237 | 2.39 | 1.44 | 1.72 | 0.425 | 0.999 | 3.22 | 2.5 | 1.04 | 0.418 | 1.11 | 1.48 | 0.762 | 1.56 | 0.273 | 1.46
AGAACGAGGGGACGCTGAGTTGATAGCAGAGTAG | -0.308 | -0.353 | -0.679 | -0.522 | -0.449 | -0.232 | 0.607 | 0.0813 | -0.0641 | -0.258 | 1.17 | 0.723 | 0.599 | 0.498 | -0.427 | -0.245 | 0.132 | -0.589 | -0.633 | 0.334
ATCGAAAGGTCGAAGGTGAGTAAACCCACCCGAA | 4.69 | 3.83 | 0.284 | 3.05 | 0.315 | 4.88 | 4.96 | 5.19 | 1.91 | 4.14 | 0.0227 | 2.17 | 0.972 | 0.487 | 1.89 | 3.11 | 0.0457 | 4.5 | 0.979 | 3.88
